Inconclusive results are not listed. Calls of active or inactive are those of the source. Unless noted, calls follow the shape of the dose curve; as a rule, active = well fitted curve in the direction sought with a large enough effect in the repeat runs; inconclusive = weak or mixed curves; inactive = no such curve, though single readings can be large; an effect the other way counts as inactive or inconclusive.
Assays:
[1] = qHTS assay for small molecule agonists of the p53 signaling pathway (AID 651631; calls by dose curve; also: nearly all actives have a fitted effect of over 15% in size)
Procedure, shortened: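 p53RE-bla HCT-116 cells; compounds 16 h, 37 °C; LiveBLAzer B/G FRET substrate 2 h RT; fluorescence intensity read-out, qHTS format.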

[2] = qHTS assay for small molecules that induce genotoxicity in human embryonic kidney cells expressing luciferase-tagged ATAD5 (AID 651632); also: nearly all actives have a fitted effect of over 15% in size
Procedure, shortened: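 Genotoxicity read-out via ATAD5-luciferase: HEK293T cells, 16 hr compound incubation at 37C, Amplite detection.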

[3] = qHTS assay for small molecule agonists of the p53 signaling pathway - cell viability (AID 651633; calls by dose curve;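 also: p53RE-bla HCT reporter cells with a stable beta-lactamase p53 reporter; series mostly up to about 83 µM; nearly all actives have a fitted effect of over 30% in size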)
Procedure, shortened: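 Viability counter-read: CellTiter-Glo luminescence (30 min, room temperature) in the same p53RE-bla plates. These plates had been exposed to compounds for 16 h at 37 C.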

[4] = qHTS assay for small molecules that induce genotoxicity in human embryonic kidney cells expressing luciferase-tagged ATAD5 - cell viability (AID 651634; calls by dose curve; also: nearly all actives have a fitted effect of over 25% in size)
Procedure, shortened: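 Live-cell protease activity (CellTiter-Fluor, fluorescence) indicates viability. HEK293T cells with luciferase-tagged ATAD5; 15.5 hr compound treatment at 37C.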

[5] = qHTS assay to test for compound auto fluorescence at 590 nm (red) in HepG2 cells (AID 720674)
Procedure, shortened: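 We screened compounds on adherent HepG2 cells, incubating them for an hour at 37 C in 5% CO2 before reading emission at 590 nm under 540 nm excitation; values reflect equivalence to Rose Bengal sodium fluorescence.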

[6] = qHTS assay to test for compound auto fluorescence at 535 nm (green) in HepG2 cells (AID 720675)
[7] = qHTS assay to test for compound auto fluorescence at 460 nm (blue) in HEK293 cells (AID 720678)
Procedure, shortened: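 Intrinsic compound fluorescence is recorded in live HEK293 cultures after overnight incubation at 37C, 5% CO2, using excitation 405 nm and emission 460 nm. Values are referenced to triamterene.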

[8] = qHTS assay to test for compound auto fluorescence at 590 nm (red) in HEK293 cells (AID 720679)
Procedure, shortened: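 Red autofluorescence, HEK293 cells: 2,000 cells/well; attach 4-5 hr 37C; add 23 nL cpd or DMSO; incubate o/n 37C 5% CO2; read Ex540/Em590; Rose Bengal sodium reference.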

[9] = qHTS assay to test for compound auto fluorescence at 460 nm (blue) in HEK293 cell free culture (AID 720681)
Procedure, shortened: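 Blue fluorescence (Ex 405/Em 460 nm, triamterene-equivalent) was read immediately after pin transfer of compound or DMSO into medium (DMEM, 10% FBS) without cells.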

[10] = qHTS assay to test for compound auto fluorescence at 535 nm (green) in HEK293 cell free culture (AID 720682)
Procedure, shortened: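 Cell-free medium (DMEM, 10% FBS) receives compound or DMSO by pintool. Plate read directly at Ex 485/Em 535 nm. Signal converted to fluorescein equivalency.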

[11] = qHTS assay to test for compound auto fluorescence at 590 nm (red) in HEK293 cell free culture (AID 720683)
Procedure, shortened: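 Red-channel autofluorescence of compounds in culture medium (DMEM, 10% FBS), no cells, measured at 540/590 nm. Rose Bengal sodium is the reference fluorophore for equivalence.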

[12] = qHTS assay to test for compound auto fluorescence at 590 nm (red) in HepG2 cell free culture (AID 720684)
Procedure, shortened: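 Steps: dispense MEM/10% FBS medium, no cells; pin compound or DMSO vehicle; read red channel, Ex/Em 540/590 nm. Output given as Rose Bengal sodium equivalents.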

[13] = qHTS assay to test for compound auto fluorescence at 460 nm (blue) in HepG2 cell free culture (AID 720685)
Procedure, shortened: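 Compound (23 nL) or DMSO pinned into cell-free MEM with 10% FBS; blue fluorescence read at 405/460 nm excitation/emission, expressed as auto-fluorescence equivalency to triamterene.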

[14] = qHTS assay to test for compound auto fluorescence at 535 nm (green) in HepG2 cell free culture (AID 720686)
[15] = qHTS assay to test for compound auto fluorescence at 460 nm (blue) in HepG2 cells (AID 720687)
Procedure, shortened: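 Blue-channel autofluorescence (Ex/Em 405/460 nm, triamterene-equivalent) was measured after 1 hr compound exposure at 37 C, 5% CO2. Cells were HepG2, plated overnight at 37 C in MEM plus 10% FBS.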

[16] = qHTS assay for small molecule disruptors of the mitochondrial membrane potential - cell viability (AID 720634; calls by dose curve;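 also: human HepG2 liver cancer cells; series mostly up to about 83 µM; nearly all actives have a fitted effect of over 20% in size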)
Procedure, shortened: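 Human hepatoma HepG2 cells were treated for 1 hr with test chemicals, then given m-MPI dye and CellTiter-Glo. Cell viability reflects luminescence proportional to cellular ATP.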

[17] = qHTS assay to test for compound auto fluorescence at 535 nm (green) in HEK293 cells (AID 720680)
[18] = biological target: Glucocorticoid receptor (Homo sapiens) (UniProt P04150); assay: qHTS assay to identify small molecule antagonists of the glucocorticoid receptor (GR) signaling pathway (AID 720692; active = well fitted inhibition curve with a large enough effect in the signal ratio in the repeat runs, not every such curve was filed as active; the % refers to the signal ratio)
Sequence of Glucocorticoid receptor (Homo sapiens) (P04150 whole entry, looked up): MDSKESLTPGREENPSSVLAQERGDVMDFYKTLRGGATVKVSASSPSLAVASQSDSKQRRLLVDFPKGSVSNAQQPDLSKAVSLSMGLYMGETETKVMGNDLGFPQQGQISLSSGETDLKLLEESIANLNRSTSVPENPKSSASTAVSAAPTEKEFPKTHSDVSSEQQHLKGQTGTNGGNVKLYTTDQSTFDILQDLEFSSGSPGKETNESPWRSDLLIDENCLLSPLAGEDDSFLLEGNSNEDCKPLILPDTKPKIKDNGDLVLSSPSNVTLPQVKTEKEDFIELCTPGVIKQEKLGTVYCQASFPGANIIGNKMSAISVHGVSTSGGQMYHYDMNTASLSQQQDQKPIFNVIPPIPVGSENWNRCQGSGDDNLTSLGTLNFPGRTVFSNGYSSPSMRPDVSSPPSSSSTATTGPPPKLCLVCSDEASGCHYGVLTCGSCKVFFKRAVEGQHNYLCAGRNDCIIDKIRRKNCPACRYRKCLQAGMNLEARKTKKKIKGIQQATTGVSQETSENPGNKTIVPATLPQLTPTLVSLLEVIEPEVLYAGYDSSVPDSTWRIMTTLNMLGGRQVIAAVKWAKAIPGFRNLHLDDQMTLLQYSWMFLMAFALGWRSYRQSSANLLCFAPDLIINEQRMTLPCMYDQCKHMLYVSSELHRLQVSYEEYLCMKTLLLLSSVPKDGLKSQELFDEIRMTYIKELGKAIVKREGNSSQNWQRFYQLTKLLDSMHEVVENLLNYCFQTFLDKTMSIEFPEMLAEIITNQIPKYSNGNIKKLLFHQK
Procedure, shortened: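 Fluorescence from cleaved LiveBLAzer B/G FRET substrate reports GRE-driven beta-lactamase in HeLa cells; compounds are tested against 5 nM dexamethasone (final) over 18 h at 37 C, substrate incubation 2 h at room temperature.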

[19] = biological target: Glucocorticoid receptor (Homo sapiens) (UniProt P04150); assay: qHTS assay to identify small molecule agonists of the glucocorticoid receptor (GR) signaling pathway (AID 720691; active = well fitted activation curve with a large enough effect in the signal ratio in the repeat runs, not every such curve was filed as active; the % refers to the signal ratio)
Procedure, shortened: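 Beta-lactamase reporter activity, read as fluorescence intensity, was measured in GR-bla HeLa cells exposed to compounds for 18 h at 37 C and then loaded with LiveBLAzer B/G FRET substrate for 2 h at room temperature.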

[20] = qHTS assay for small molecule disruptors of the mitochondrial membrane potential (AID 720635)
Procedure, shortened: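 Mitochondrial membrane potential tracked with Mito-MPS dye, red aggregates (ex 540/em 590 nm) against green monomers (ex 490/em 535 nm). Compound treatment 1 hr at 37C, dye 30 min in HepG2.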

Measured: Potency

N#CC(Br)(Br)C(N)=O
inactive: [1] | [2] | [3] | [4] | [5] | [6] | [7] | [8] | [9] | [10] | [11] | [12] | [13] | [14] | [15]

CN1COCN(Cc2cnc(Cl)s2)/C1=N\[N+](=O)[O-]
inactive: [1] | [2] | [3] | [4] | [16] | [5] | [6] | [7] | [8] | [17] | [9] | [10] | [11] | [13] | [15] | [18]

O=C(O)CBr
inactive: [1] | [2] | [3] | [4] | [16] | [5] | [6] | [7] | [8] | [17] | [9] | [10] | [11] | [13] | [14] | [15]

N[C@@H]1C[C@H]1c1ccccc1
inactive: [1] | [2] | [3] | [4] | [16] | [5] | [6] | [7] | [8] | [9] | [11] | [12] | [13] | [14] | [15]

C=CC=O
inactive: [1] | [2] | [3] | [4] | [5] | [6] | [7] | [8] | [17] | [9] | [10] | [11] | [13] | [14] | [15] | [19] | [18]

CCCCCCC1CCOC1=O (configuration not stated)
inactive: [1] | [2] | [3] | [16] | [20] | [5] | [6] | [7] | [8] | [17] | [9] | [10] | [11] | [12] | [13] | [14] | [15] | [19] | [18]

CCCCCCCC(=O)Cl
inactive: [1] | [2] | [3] | [16] | [20] | [5] | [6] | [7] | [8] | [17] | [9] | [10] | [11] | [13] | [14] | [15] | [19] | [18]

CCC(C)(C#N)N=NC(C)(C#N)CC (configuration not stated)
inactive: [1] | [2] | [3] | [4] | [16] | [5] | [6] | [7] | [8] | [17] | [9] | [10] | [11] | [13] | [15]

CC(=O)CN(CC(C)=O)N=O
inactive: [1] | [2] | [3] | [4] | [16] | [5] | [6] | [7] | [8] | [9] | [10] | [11] | [12] | [13] | [14] | [15]

From PubChem BioAssay (Tox21)
